D1 potentiator = human D1 dopamine receptor positive modulation | P21728 | HEK293 TREx D1 cells, calcium flux, dopamine EC20 potentiation | potentiation, % at 10 µM | actives 0.036% (n = 360,000) | AID 504651; in the data active = potentiation above about 30%
Target sequence (P21728 whole entry, looked up): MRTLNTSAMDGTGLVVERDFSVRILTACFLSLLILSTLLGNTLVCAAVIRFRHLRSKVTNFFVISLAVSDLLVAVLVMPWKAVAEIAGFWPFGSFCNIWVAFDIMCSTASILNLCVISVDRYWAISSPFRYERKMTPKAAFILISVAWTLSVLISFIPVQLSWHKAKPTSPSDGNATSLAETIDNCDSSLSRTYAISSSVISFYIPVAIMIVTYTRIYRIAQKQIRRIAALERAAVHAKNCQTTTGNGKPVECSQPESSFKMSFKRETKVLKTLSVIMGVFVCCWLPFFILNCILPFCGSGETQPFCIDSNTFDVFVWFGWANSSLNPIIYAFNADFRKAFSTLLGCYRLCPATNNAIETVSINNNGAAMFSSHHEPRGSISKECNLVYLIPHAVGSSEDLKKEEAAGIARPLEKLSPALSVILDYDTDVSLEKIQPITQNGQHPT
D3 antag = antagonists of human D3 dopamine receptor. D3R cells, DiscoveRx beta-arrestin luminescence, antagonist mode; stronger effect = lower value. max response, negative = inhibition, %. P35462. actives 2.5% (n = 360,000); in the data active = max response below about -50%; inconclusive = no clear call, values can overlap the other calls
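Cells expressing the human receptor were seeded at 1500 cells/well, incubated overnight at 37 degrees C in 5% CO2, then exposed to library compounds with dopamine controls for 90 minutes at 37 degrees C before luminescent detection.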
D1 antag = human D1 dopamine receptor antagonism. P21728. HEK293 TREx D1 cells, calcium flux, dopamine EC80; stronger effect = lower value. activity change, negative = inhibition, % at 10 µM. actives 3.2% (n = 360,000); in the data active = activity change below about -30%
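After overnight tetracycline induction at 30 C, force-coupled D1 HEK293 cells took up a no-wash calcium dye at room temperature. Compounds were added and monitored 180 s, and the response to EC80 dopamine was then recorded.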
D1 agonist = activates the human D1 dopamine receptor | HEK293 T-REx D1 cells, calcium flux, agonist mode | activation, % at 2 µM | actives 1% (n = 360,000) | AID 504660; in the data active = activation above about 30%
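Inducible HEK293 T-REx D1 cells, force-coupled to calcium signalling, were plated at 4000 cells/well with tetracycline and held overnight at 30 C. After no-wash calcium dye loading, compound-evoked calcium rise over 180 s flagged agonists.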
DRD3 agonist = activates the human D3 dopamine receptor | max activation, % | D3R DiscoveRx beta-arrestin cells, luminescence, 90 min | P35462 | actives 0.58% (n = 410,000); in the data active = max activation above about 30%
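Agonist mode: compounds and dopamine controls were applied to plated cells for 90 min at 37 degrees C after an overnight attachment at 1500 cells/well. Luminescent read-out followed 30 - 60 minutes at room temperature with DiscoveRx detection reagent.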
A number is an active result; – = inactive; ? = inconclusive; · = no result given; ! = not confirmed by another sample. The list is not random: actives were taken first. Their share in the collection is about 6.1%.

SMILES | D1 potentiator | D3 antag | D1 antag | D1 agonist | DRD3 agonist
Cc1ccc(NC(=O)COC(=O)CCc2ccc(S(=O)(=O)N3CCOCC3)cc2)cc1F | – | – | -30.7 | – | –
CCOc1ccc(C(=O)NCC(=O)NCC2CCCCC2)cc1OCC | – | – | -34 | – | –
Cc1ccc(-c2cn(CCN)c(-c3ccc(Cl)nc3)n2)cc1 | – | – | – | – | –
Cc1ccc(NCc2ccccc2O)cc1 | – | – | – | – | –
O=C(N/N=C\c1cccc(OC(=O)c2ccco2)c1)c1ccc2c(c1)OCO2 | – | – | – | – | –
CCc1ccc(-c2nc(CN3CCC(C(=O)N4CCN(c5ccccn5)CC4)CC3)c(C)o2)cc1 | – | – | -54.7 | 168.3 | –
CCOc1ccc(Br)cc1S(=O)(=O)Nc1ccc(C(=O)Nc2ccccc2OC)cc1 | – | -51 | – | – | –
CC(C)(C)c1ccc(C(=O)NC(=S)NCc2cccnc2)cc1 | – | – | – | – | –
O=C(NC(c1ccc(F)cc1)c1ccc2ccccc2n1)C1CCN(Cc2cccc(C(F)(F)F)c2)CC1 (centres undefined) | · | -80.9 | · | · | –
COc1ccc(C(=O)Nc2nc3ccc(S(=O)(=O)N4CCCC4)cc3s2)cc1 | – | · | -32 | – | –
O=C(CNC(=O)c1cccs1)c1ccc(Cl)cc1 | – | – | – | – | –
CCc1nnc(NC(=O)c2nc(S(=O)(=O)Cc3ccc(C)cc3)ncc2Cl)s1 | – | -50.4 | – | – | –
C=CCc1cc(Cl)ccc1OCCOCCNCCOC | – | – | – | – | –
Cc1ccc2nc(-c3ccc(NC(=O)COC(=O)c4ccc(Br)o4)cc3)sc2c1 | 45.9 | – | – | – | –
Cc1ccc(-c2nc(SCC(=O)NCC3CCCO3)c3c(=O)n(C)c(=O)n(C)c3n2)cc1 (centres undefined) | – | · | – | – | –
O=C(COc1ccc(F)cc1)Nc1ccc(OCc2cc(=O)n3ccsc3n2)cc1 | – | · | – | – | –
O=C(Nc1cccc(C(F)(F)F)c1)c1ccc(Cn2cc(Br)cn2)o1 | – | – | -30.7 | 34.0 | –
CC(C)OC(=O)c1c(NS(=O)(=O)c2ccccc2)sc2c1CCCC2 | – | -89 | – | – | –
O=C(Nc1ccc2c(c1)OCCO2)C(C1CC1)N1CCN(C/C=C/c2ccccc2)CC1 (centres undefined) | · | -59 | · | · | –
Cc1nc(COc2ccc(C(=O)NCc3ccccc3CN3CCCCC3)cc2)cs1 | – | – | -64 | 34 | –
O=c1c(/C=N/Nc2ccccc2)c(Sc2nnnn2-c2ccccc2)nc2ccccn12 | – | – | – | – | –
Cc1cccc(-c2cnc3cccnn23)c1 | · | – | · | · | –
Cc1ccc(N2CCN(CC(O)COc3cccc4ccccc34)CC2)cc1 (centres undefined) | – | – | – | – | –
C=CCn1c(SCC(=O)N2CCCCC2)nc(O)cc1=O | – | – | -63.3 | – | –
Cc1nc(C)c(C(=O)O)s1 | – | – | – | – | 47
SMILES | D1 potentiator | D3 antag | D1 antag | D1 agonist | DRD3 agonist
N#Cc1c(SCc2ccc(Cl)cc2)sc(C(=O)c2ccccc2)c1N | – | – | – | – | –
O=S(=O)(c1ccc(OCC(O)CN2CCC(Cc3ccccc3)CC2)cc1)N1CCOCC1 (centres undefined) | – | -59 | – | – | –
Cc1ccn2c(CN(C)CCn3nc(C)cc3C)c(C(=O)N3CCCCCC3)nc2c1 | – | – | -36 | – | –
Cc1c(/C=N/NC(=O)c2cccs2)c2ccccc2n1Cc1ccccc1Cl | – | – | -99 | – | –
CCc1ccc(-c2cn3nc(CC)sc3n2)cc1 | – | · | – | – | –
Cc1nnn(C23C[C@@H]4C[C@@H](CC(C(=O)N5CCN(c6ccccc6)CC5)(C4)C2)C3)n1 | – | – | -34 | – | –
CCCN1C(=O)/C(=C/c2c(N3CCNC(=O)C3CC(=O)OCC)nc3c(C)cccn3c2=O)SC1=S (centres undefined) | – | – | – | 216 | –
COc1cc(NC(=S)N2CCN(C(c3ccccc3)c3ccccc3)CC2)cc(OC)c1 | – | – | -32 | – | –
Cc1ccc(S(=O)(=O)N(C)Cc2nc(-c3ccncc3)no2)cc1 | – | – | – | – | –
CCC(CC)C(=O)Nc1ccc(OCc2cc(=O)n3c4c(sc3n2)CCCC4)cc1 | – | · | – | – | –
COc1cc(NC(=O)CCN2CCN(c3ccccc3F)CC2)cc(OC)c1 | – | – | -42 | – | –
O=C(CSc1n[nH]c(-c2ccccc2)n1)NCCCc1ccccc1 | – | · | – | – | –
O=C(c1ccc2c(c1)OCO2)C1CCCN(Cc2cccc(C(F)(F)F)c2)C1 (centres undefined) | – | -115 | – | – | –
COc1ccccc1-c1noc(-c2ccccc2)n1 | – | – | – | – | –
Cc1ccc(C(=O)NC(=S)Nc2ccc(S(=O)(=O)N3CCN(C)CC3)cc2)cc1 | – | – | -56.5 | – | –
O=C(CN1CCN(S(=O)(=O)N2CCCCC2)CC1)Nc1ccc(Cl)c(Cl)c1 | – | – | -79 | 43 | –
Cc1cccc(-c2nn3c(=O)cc(CN4CCN(C(=O)c5ccccc5Br)CC4)nc3s2)c1 | – | · | -34 | – | –
O=C(Cn1c(=O)oc2cc(Cl)ccc21)Nc1cccc(C(F)(F)F)c1 | – | · | -46.9 | – | –
O=C(CCn1ccc2cc(S(=O)(=O)N3CCCC3)ccc21)NCc1ccccc1F | – | – | -31! | – | –
Cc1cc(NC(=O)C2Oc3ccccc3OC2C)no1 (centres undefined) | – | -138.0 | – | – | –
CC(=O)OC1CC(C)N(C(=O)c2ccccc2)c2ccc(C)cc21 (centres undefined) | – | – | – | – | –
CCCCCNC(=O)C(c1cccc2ccccc12)n1c(=O)c(-c2cc3ccccc3[nH]2)nc2ccccc21 (centres undefined) | · | – | · | · | –
COc1ccc(N2CCN(CCNC(=O)Nc3ccc([N+](=O)[O-])cc3OC)CC2)cc1 | – | – | – | – | –
CC(=O)N1CCc2cc(S(=O)(=O)NCCN3CCC(C)CC3)ccc21 | – | -57.7 | – | – | –
COc1ccccc1C(=O)OC(C)CN1CCN(C)CC1 (centres undefined) | – | – | – | – | –
SMILES | D1 potentiator | D3 antag | D1 antag | D1 agonist | DRD3 agonist
CC(Cc1ccccc1)NC(=O)/C=C/c1ccc([N+](=O)[O-])cc1 (centres undefined) | – | – | – | – | –
Cc1ccc(N(C)S(=O)(=O)c2ccc3[nH]cc(C(=O)O)c(=O)c3c2)cc1C | – | · | – | – | –
O=C1CC(c2ccccc2)c2c(n3ncnc3[nH]c2=O)N1 (centres undefined) | – | · | – | – | –
C/C(=N\NC(=O)c1ccc(Cn2cc(Br)cn2)o1)c1cccc(NC(=O)C(C)(C)C)c1 | – | – | – | – | –
COc1ccc(NC(=O)c2ccco2)cc1NC(=O)COc1ccc(C)cc1C | – | · | – | – | –
COc1cccc(-c2nc(SCc3cc(=O)c4ccc(C)c(C)c4[nH]3)n[nH]2)c1 | – | · | – | – | –

Compound activity: PubChem BioAssay, National Center for Advancing Translational Sciences (NCATS)
